PubChem BioAssay (EPA / NIEHS)
The source made the active and inactive calls. How the source made its calls: active means hit-call score of the fitted dose curve at least 0.9, where 1 is the maximum; inactive means score below 0.9.

Experiments:
[1] = ATG_CRE_CIS: Attagene CIS-FACTORIAL HepG2 Assay for human cAMP Responsive Element (CRE) binding protein 3 (AID 2282926); conditions: HepG2 CRE cis-reporter, Attagene multiplexed mRNA; actives raise or lower the signal
Outline: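 HepG2 cells transiently transfected with cis-element-driven multiple reporter transcription units; CRE reporter mRNA measured 24 h after dosing by RT-PCR, 6-FAM labelling, HpaI digestion and capillary electrophoresis. Bidirectional fit versus DMSO baseline.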

[2] = molecular target: CCAAT/enhancer-binding protein beta (Homo sapiens) (UniProt P17676); experiment: ATG_C_EBP_CIS: Attagene CIS-FACTORIAL HepG2 Assay for human CCAAT/Enhancer Binding Protein (C/EBP) beta (AID 2282927); conditions: HepG2 Attagene cis-factorial transcription factor reporter; actives raise or lower the signal
CCAAT/enhancer-binding protein beta (Homo sapiens), sequence (P17676 whole entry, looked up): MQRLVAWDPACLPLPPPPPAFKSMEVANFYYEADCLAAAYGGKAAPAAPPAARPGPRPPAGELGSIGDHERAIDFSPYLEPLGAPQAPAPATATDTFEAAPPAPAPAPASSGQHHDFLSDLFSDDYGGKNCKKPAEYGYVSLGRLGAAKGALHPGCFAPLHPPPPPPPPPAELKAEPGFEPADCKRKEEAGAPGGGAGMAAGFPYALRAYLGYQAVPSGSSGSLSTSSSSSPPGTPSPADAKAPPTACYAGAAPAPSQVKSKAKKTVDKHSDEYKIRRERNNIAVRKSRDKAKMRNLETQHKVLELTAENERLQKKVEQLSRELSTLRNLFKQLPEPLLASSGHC
Outline: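 Transiently transfected HepG2 (MRTU library, endogenous TF-driven promoters); 24 h dosing; total RNA → oligo(dT) RT → PCR → 6-FAM primer extension → HpaI digest → CE; fit bidirectionally vs DMSO.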

[3] = ATG_CMV_CIS: Attagene CIS-FACTORIAL HepG2 Assay for human CMV (Internal Marker) (AID 2282928); conditions: HepG2 CMV promoter reporter, transcription factor profiling; actives raise or lower the signal;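 further: endpoint acts as a background internal control marker rather than a target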
Outline: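 CMV internal-marker background readout in transiently transfected HepG2 cells bearing cis-regulated reporter units. Reporter mRNA is measured 24 h after dosing by RT-PCR and capillary electrophoresis, with bidirectional fitting against DMSO.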

[4] = ATG_DR4_LXR_CIS: Attagene CIS-FACTORIAL HepG2 Assay for human Liver X Receptor (LXR), DR4 submotif (AID 2282929); conditions: HepG2 Attagene DR4 cis-reporter, mRNA transcription; actives raise or lower the signal
Outline: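 Fluorescence intensity of labelled reporter cDNA fragments, separated by capillary electrophoresis, gives the signal. HepG2 cells bearing cis-regulated reporter constructs were treated 24 h; activity fitted bidirectionally relative to DMSO negative control.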

[5] = ATG_AP_1_CIS: Attagene CIS-FACTORIAL HepG2 Assay for human Activator Protein 1 (AP-1) (AID 2282931); conditions: HepG2 Attagene cis-factorial AP-1 reporter mRNA; actives raise or lower the signal
Outline: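 Multiplexed HepG2 reporter assay, 24 h dosing. mRNA induction detected by RT-PCR plus capillary electrophoresis. Activity fitted in both directions against DMSO.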

[6] = ATG_AP_2_CIS: Attagene CIS-FACTORIAL HepG2 Assay for human Activator Protein 2 (AP-2) (AID 2282932); conditions: HepG2 AP-2 cis-reporter, Attagene transcription factor profiling; actives raise or lower the signal
Outline: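 HepG2 cells transiently transfected with cis-element reporter units and exposed for 24 h. Reporter mRNA measured by RT-PCR, FAM labelling, HpaI digestion and capillary electrophoresis. Changes in either direction fitted relative to DMSO.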

[7] = ATG_BRE_CIS: Attagene CIS-FACTORIAL HepG2 Assay for human Bone Morphogenetic Protein (BMP) Response Element (BRE) (AID 2282933); conditions: HepG2 BMP response element reporter, Attagene transcription factor profiling; actives raise or lower the signal
Outline: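 Endogenous transcription factor activity read in transiently transfected HepG2 cells after 24 h chemical exposure. Bidirectional curve fitting against DMSO; readout is reporter transcript level by RT-PCR with capillary electrophoresis of labelled products.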

[8] = molecular target: Retinoic acid receptor alpha (Homo sapiens) (UniProt P10276); experiment: ATG_DR5_RAR_CIS: Attagene CIS-FACTORIAL HepG2 Assay for human Retinoic Acid Receptor Alpha (RARE), DR5 submotif (AID 2282934); conditions: HepG2 Attagene cis-factorial RARE DR5 reporter, mRNA; actives raise or lower the signal;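 on AC50: reporter responds to endogenous RAR alpha beta and gamma in HepG2 not RARA alone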
Retinoic acid receptor alpha (Homo sapiens), sequence (P10276 whole entry, looked up): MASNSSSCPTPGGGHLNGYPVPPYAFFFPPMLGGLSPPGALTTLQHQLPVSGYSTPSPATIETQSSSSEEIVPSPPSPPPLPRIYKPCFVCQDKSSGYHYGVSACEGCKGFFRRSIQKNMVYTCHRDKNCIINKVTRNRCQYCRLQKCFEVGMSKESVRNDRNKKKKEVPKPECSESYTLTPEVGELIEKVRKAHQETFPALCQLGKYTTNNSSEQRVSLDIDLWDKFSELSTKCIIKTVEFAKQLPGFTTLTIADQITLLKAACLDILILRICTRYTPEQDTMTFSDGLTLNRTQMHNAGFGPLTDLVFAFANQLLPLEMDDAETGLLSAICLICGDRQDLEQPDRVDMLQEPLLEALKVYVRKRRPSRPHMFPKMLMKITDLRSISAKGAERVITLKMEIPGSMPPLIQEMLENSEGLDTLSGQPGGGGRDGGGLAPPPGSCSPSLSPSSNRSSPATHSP
Outline: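 Read-out: DR5-driven reporter transcript measured by RT-PCR, 6-FAM primer extension, HpaI digest and capillary electrophoresis. Human HepG2 liver cells carry transiently transfected cis-element reporter constructs; dosing lasts 24 h. Gain or loss of signal fitted against DMSO baseline.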

[9] = molecular target: Transcription factor E2F1 (Homo sapiens) (UniProt Q01094); experiment: ATG_E2F_CIS: Attagene CIS-FACTORIAL HepG2 Assay for human E2F Transcription Factor 1 (AID 2282935); conditions: HepG2 Attagene cis-reporter, E2F reporter RNA transcripts; actives raise or lower the signal
Transcription factor E2F1 (Homo sapiens), sequence (Q01094 whole entry, looked up): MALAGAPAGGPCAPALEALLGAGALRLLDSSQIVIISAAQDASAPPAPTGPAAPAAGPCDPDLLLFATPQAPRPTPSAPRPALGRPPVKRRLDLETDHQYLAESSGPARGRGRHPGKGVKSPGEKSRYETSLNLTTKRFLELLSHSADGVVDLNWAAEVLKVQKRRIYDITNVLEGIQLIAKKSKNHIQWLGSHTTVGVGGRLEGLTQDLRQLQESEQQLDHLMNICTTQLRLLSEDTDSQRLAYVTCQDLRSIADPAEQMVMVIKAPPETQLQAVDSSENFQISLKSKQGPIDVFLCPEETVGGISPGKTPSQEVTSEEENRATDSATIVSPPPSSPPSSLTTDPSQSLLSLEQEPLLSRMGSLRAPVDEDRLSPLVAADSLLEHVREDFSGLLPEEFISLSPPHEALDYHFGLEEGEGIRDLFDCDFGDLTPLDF
Outline: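 Endogenous E2F1 activity read through cis-promoter reporter units transfected into HepG2. After 24 h compound treatment, reporter mRNA measured by RT-PCR, HpaI digestion and capillary electrophoresis. Bidirectional fit versus DMSO.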

[10] = ATG_E_Box_CIS: Attagene CIS-FACTORIAL HepG2 Assay for human Enhancer Box (E-box) (AID 2282936); conditions: HepG2 E-box cis-reporter transcription, actives raise or lower the signal
Outline: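 HepG2 cells transiently transfected with multiplexed cis-element reporter units, dosed 24 h; reporter mRNA quantified by RT-PCR, 6-FAM labelling, HpaI digestion and capillary electrophoresis. E-box (USF1) signal fitted bidirectionally vs DMSO.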

[11] = ATG_M_61_CIS: Attagene CIS-FACTORIAL HepG2 Assay for M61 Transcription Factor (Internal Marker) (AID 2282937); conditions: HepG2 Attagene CIS-FACTORIAL M61 internal marker reporter; actives raise or lower the signal
Outline: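 Endogenous transcription factor activity in HepG2 is read through transiently transfected cis-element reporter units. After 24 h dosing, RNA undergoes reverse transcription, PCR and primer extension with 6-FAM before capillary electrophoresis; DMSO-referenced bidirectional fit.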

[12] = ATG_EGR_CIS: Attagene CIS-FACTORIAL HepG2 Assay for human Early Growth Response 1 (EGR1) (AID 2282938); conditions: HepG2 Attagene CIS-FACTORIAL EGR reporter mRNA; actives raise or lower the signal
Outline: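 Activity is taken as induction or loss of reporter mRNA versus DMSO, fitted bidirectionally. Transcripts from cis-regulated reporter units in transiently transfected HepG2 were measured after 24 h by RT-PCR with capillary electrophoresis.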

[13] = ATG_M_19_CIS: Attagene CIS-FACTORIAL HepG2 Assay for M19 Transcription Factor (Internal Marker) (AID 2282939); conditions: HepG2 Attagene CIS-FACTORIAL M19 internal marker reporter; actives raise or lower the signal
Outline: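 Internal marker readout, fitted in both directions against DMSO, from HepG2 cells carrying transfected cis-element reporter constructs; RT-PCR and capillary electrophoresis of reporter mRNA after 24 h exposure.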

[14] = ATG_Ets_CIS: Attagene CIS-FACTORIAL HepG2 Assay for human Erythroblast Transformation Specific (ETS) (AID 2282941); conditions: HepG2 ETS cis-reporter transcription, actives raise or lower the signal
Outline: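 HepG2 cells transfected with multiple cis-regulated reporter units measuring endogenous ETS-driven transcription, 24 h after dosing. Reporter mRNA quantified by RT-PCR with capillary electrophoresis; bidirectional fit relative to DMSO.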

[15] = molecular target: Hepatocyte nuclear factor 3-beta (Homo sapiens) (UniProt Q9Y261); experiment: ATG_FoxA2_CIS: Attagene CIS-FACTORIAL HepG2 Assay for human Forkhead box A2 (FOXA2) (AID 2282942); conditions: HepG2 cis-reporter transcription factor activity, 24 h; actives raise or lower the signal
Hepatocyte nuclear factor 3-beta (Homo sapiens), sequence (Q9Y261 whole entry, looked up): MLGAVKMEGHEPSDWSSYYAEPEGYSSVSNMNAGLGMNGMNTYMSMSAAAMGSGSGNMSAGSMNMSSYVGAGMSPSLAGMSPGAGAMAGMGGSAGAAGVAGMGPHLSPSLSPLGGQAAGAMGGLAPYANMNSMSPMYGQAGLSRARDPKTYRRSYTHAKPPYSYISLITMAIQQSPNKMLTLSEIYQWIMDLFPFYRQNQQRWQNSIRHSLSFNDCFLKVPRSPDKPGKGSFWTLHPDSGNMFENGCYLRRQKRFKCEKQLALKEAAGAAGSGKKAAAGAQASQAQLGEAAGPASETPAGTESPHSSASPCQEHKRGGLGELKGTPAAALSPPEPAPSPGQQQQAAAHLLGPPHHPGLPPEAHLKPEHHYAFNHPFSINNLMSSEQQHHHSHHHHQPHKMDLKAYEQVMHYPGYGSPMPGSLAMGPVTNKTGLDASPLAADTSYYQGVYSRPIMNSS
Outline: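 Reporter transcript induction is measured by fluorescence after capillary electrophoresis of RT-PCR products from HepG2 cells exposed 24 h. Cis-regulated reporter units report endogenous factor activity; curves fitted both directions against DMSO.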

[16] = ATG_FoxO_CIS: Attagene CIS-FACTORIAL HepG2 Assay for human Forkhead box O (FoxO) (AID 2282943); conditions: HepG2 Attagene cis-reporter, FoxO element, mRNA; actives raise or lower the signal
Outline: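 Read-out: fluorescence of 6-FAM-labelled reporter cDNA fragments resolved by capillary electrophoresis. Transiently transfected HepG2 cells were dosed for 24 h; activity fitted in both directions relative to DMSO controls.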

[17] = ATG_GATA_CIS: Attagene CIS-FACTORIAL HepG2 Assay for human GATA Binding Protein (AID 2282944); conditions: HepG2 GATA cis-element reporter, Attagene multiplex mRNA; actives raise or lower the signal
Outline: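 Reporter transcripts from a GATA cis-regulated unit, among multiplexed reporters in transfected HepG2 cells, were measured by RT-PCR with capillary electrophoresis after 24 h dosing. Induction or loss scored relative to DMSO.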

[18] = ATG_GLI_CIS: Attagene CIS-FACTORIAL HepG2 Assay for human Zinc Finger Protein GLI1 (AID 2282945); conditions: HepG2, Attagene cis-factorial reporter mRNA, GLI element; actives raise or lower the signal
Outline: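 Transiently transfected HepG2 cells report endogenous transcription factor activity via cis-element-driven reporter units. After 24 h compound exposure, reporter mRNA was measured by RT-PCR with capillary electrophoresis; bidirectional fitting against DMSO baseline.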

[19] = molecular target: Aryl hydrocarbon receptor (Homo sapiens) (UniProt P35869); experiment: ATG_Ahr_CIS: Attagene CIS-FACTORIAL HepG2 Assay for human Aryl Hydrocarbon Receptor (Ahr) (AID 2282930); conditions: HepG2 AhR cis-factorial reporter transcription; actives raise or lower the signal
Aryl hydrocarbon receptor (Homo sapiens), sequence (P35869 whole entry, looked up): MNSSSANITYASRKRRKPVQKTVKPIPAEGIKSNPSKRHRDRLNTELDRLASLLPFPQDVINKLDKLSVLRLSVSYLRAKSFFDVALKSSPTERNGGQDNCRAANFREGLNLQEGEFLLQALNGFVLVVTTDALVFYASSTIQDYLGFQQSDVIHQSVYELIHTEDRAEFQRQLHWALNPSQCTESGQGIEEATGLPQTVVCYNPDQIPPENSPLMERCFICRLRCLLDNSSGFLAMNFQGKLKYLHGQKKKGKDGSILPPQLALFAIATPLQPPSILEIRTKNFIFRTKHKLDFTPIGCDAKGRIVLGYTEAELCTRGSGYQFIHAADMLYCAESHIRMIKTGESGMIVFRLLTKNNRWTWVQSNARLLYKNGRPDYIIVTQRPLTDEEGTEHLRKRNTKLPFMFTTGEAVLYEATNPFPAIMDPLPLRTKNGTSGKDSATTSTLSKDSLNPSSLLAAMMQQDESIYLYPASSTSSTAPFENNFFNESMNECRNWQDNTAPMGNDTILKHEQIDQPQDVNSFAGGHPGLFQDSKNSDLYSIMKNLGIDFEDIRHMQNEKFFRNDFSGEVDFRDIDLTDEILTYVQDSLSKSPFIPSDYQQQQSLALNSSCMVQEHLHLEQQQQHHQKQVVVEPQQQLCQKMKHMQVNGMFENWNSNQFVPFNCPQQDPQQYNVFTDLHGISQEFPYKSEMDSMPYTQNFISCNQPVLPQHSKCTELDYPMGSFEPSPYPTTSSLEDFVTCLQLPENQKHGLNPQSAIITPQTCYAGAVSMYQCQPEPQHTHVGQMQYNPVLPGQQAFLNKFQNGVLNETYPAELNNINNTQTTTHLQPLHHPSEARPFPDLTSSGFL
Outline: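 Read-out: reporter mRNA quantified by RT-PCR with fluorescent primer extension and capillary electrophoresis. Human HepG2 liver cells carried transfected cis-promoter reporter units and were exposed to chemical for 24 h; gain or loss fitted relative to DMSO.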

[20] = ATG_ERE_CIS: Attagene CIS-FACTORIAL HepG2 Assay for Estrogen Response Element (ERE) (AID 2282940); conditions: HepG2 ERE cis-reporter, Attagene RNA transcript; actives raise or lower the signal
Outline: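 After 24 h compound treatment, RNA from transfected HepG2 cells was reverse-transcribed, reporter cDNA PCR-amplified, FAM-labelled, HpaI-cut and resolved by capillary electrophoresis. ERE-driven cis reporter transcripts reflect endogenous factors; gain or loss scored against DMSO.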

Measured: AC50

O=C(O)C1C2CCC(O2)C1C(=O)O (centres undefined)
active: [1] 80.7 µM | [3] 77.8 µM | [5] 59 µM | [8] 75.4 µM | [18] 100 µM
not listed: [19] | [20]
inactive: all other assays above

CC(C)(C)OOC(C)(C)CCC(C)(C)OOC(C)(C)C
active: [3] 90.1 µM | [4] 100 µM | [5] 100 µM | [7] 161 µM
not listed: [19] | [20]
inactive: all other assays above

Oc1ccc2ccc3cccc4ccc1c2c34
active: [4] 11.1 µM
not listed: [13] | [19] | [20]
inactive: all other assays above

CCC(C)c1ccc(O)cc1 (centres undefined)
active: [1] 59.7 µM | [3] 65.8 µM | [4] 100 µM | [5] 69.8 µM | [7] 100 µM
not listed: [8] | [19] | [20]
inactive: all other assays above

Brc1ccc(Oc2ccccc2)cc1
active: [4] 155 µM | [20] 50.8 µM
not listed: [8] | [13]
inactive: all other assays above

Cc1ccc([N+](=O)[O-])cc1
not listed: [8] | [13]
inactive: all other assays above

CCC[CH2][Sn]([Cl])([CH2]CCC)[CH2]CCC
active: [2] 0.097 µM | [3] 0.552 µM | [4] 0.412 µM | [5] 0.522 µM | [10] 0.627 µM | [12] 0.659 µM
not listed: [8] | [13]
inactive: all other assays above
